Data reported in PubChem BioAssay (NCATS).
Values joined by “and” are separate entries in the source; they are usually repeats but may differ in a detail not shown here. Equal entries are not always repeated. Results filed as inconclusive are left out. Some compounds were tested as several samples or in several runs, with calls that do not always agree. Active and inactive are the calls of the source. Unless noted, the call rests on the fitted dose curve; in most records, active means well fitted curve in the direction sought with a large enough effect; inconclusive means small, poorly fitted or top-dose-only effect, or another doubt; inactive means no such curve, though single readings can be large; an effect the other way counts as inactive or inconclusive.

Key:
[1] = AP1 Signaling Pathway (AID 357; active means well fitted curve in either direction with a large enough effect, not every such curve was filed as active;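 further: ME-180 reporter cells stimulated with EGF at its EC50 level; on the % scale 0 is the no-effect control and ±100 the full control effect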); settings: ME-180 AP-1-bla reporter, EGF-induced, beta-lactamase ratio, 5 h; at 38 µM (top of the series)
How it was run: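 Cells are seeded overnight, exposed to compound titrations and an EC50 level of EGF for 5 hours at 37 °C, then loaded with CCF4 dye for 2.5 hours. Beta-lactamase activity under the AP-1 element is read as a blue/green ratio.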

[2] = molecular target: Cytochrome P450 1A2 (Homo sapiens) (UniProt P05177); assay: p450-cyp1a2 (AID 410; calls by dose curve; further: potency means the concentration at half of the fitted maximal effect;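 on activity change, negative = inhibition: -100% = full effect of reference inhibitor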)
Sequence of Cytochrome P450 1A2 (Homo sapiens) (P05177 whole entry, looked up): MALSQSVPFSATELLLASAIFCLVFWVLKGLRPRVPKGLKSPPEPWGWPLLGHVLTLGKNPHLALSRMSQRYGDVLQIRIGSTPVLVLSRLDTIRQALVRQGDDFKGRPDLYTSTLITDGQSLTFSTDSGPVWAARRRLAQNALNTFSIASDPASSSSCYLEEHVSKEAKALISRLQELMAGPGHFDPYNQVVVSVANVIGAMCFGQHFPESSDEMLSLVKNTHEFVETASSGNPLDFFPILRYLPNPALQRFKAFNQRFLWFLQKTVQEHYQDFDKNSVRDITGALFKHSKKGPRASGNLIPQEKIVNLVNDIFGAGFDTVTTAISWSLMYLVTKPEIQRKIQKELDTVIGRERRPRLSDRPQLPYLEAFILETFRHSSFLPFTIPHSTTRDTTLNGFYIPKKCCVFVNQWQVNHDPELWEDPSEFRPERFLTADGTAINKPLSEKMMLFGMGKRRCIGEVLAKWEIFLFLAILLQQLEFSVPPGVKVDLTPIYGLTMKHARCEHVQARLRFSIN
How it was run: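 Luminescent readout of luciferin formed from Luciferin-ME by human CYP1A2; data normalized against complete inhibition by 57 uM furafylline. Enzyme 20nM, substrate 100uM at Km, 100mM KPO4 buffer, 60 min reaction at room temperature.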

[3] = NFAT Signaling Pathway (AID 444; active means well fitted curve in either direction with a large enough effect, not every such curve was filed as active;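 further: carbachol stimulus at about its EC50 of 1 µM final; on the % scale 0 is the no-effect control and ±100 the full control effect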); settings: Jurkat NFAT-bla M1, carbachol, beta-lactamase ratio, 5 h
How it was run: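 Jurkat cells carrying an NFAT-driven β-lactamase reporter and co-transfected muscarinic M1 receptor were treated with compound plus carbachol (1 uM final, an EC50 level) for 5 h at 37 °C. CCF4 loading followed for 1 h at RT; 460/530 nm ratio gave %activity.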

[4] = Stat Signaling Pathway (AID 446; active means well fitted curve in either direction with a large enough effect, not every such curve was filed as active;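 further: ME-180 cervical cancer cells given 40 pM IL-6 alongside compound; SIE-controlled beta-lactamase reporter measured as 460/530 nm FRET emission ratio; on the % scale 0 is the no-effect control and ±100 the full control effect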); settings: ME-180 SIE beta-lactamase reporter, IL-6 stimulated, 5 h
How it was run: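 Screening format detects activators and inhibitors alike: ME-180 SIE-bla cells stimulated at 40 pM IL-6 for 5 hrs with compound, then dual-emission beta-lactamase read at 405 nm excitation.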

[5] = molecular target: Glucocorticoid receptor (Homo sapiens) (UniProt P04150); assay: GR-GFP Redistribution (AID 450;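 active means compounds whose dose series gives a full or clear partial fitted curve of increased nuclear translocation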; further: potency means the concentration at half of the fitted maximal effect); settings: U2OS GR-GFP nuclear translocation, laser cytometry, 2 h
Sequence of Glucocorticoid receptor (Homo sapiens) (P04150 whole entry, looked up, the tested form may be a part): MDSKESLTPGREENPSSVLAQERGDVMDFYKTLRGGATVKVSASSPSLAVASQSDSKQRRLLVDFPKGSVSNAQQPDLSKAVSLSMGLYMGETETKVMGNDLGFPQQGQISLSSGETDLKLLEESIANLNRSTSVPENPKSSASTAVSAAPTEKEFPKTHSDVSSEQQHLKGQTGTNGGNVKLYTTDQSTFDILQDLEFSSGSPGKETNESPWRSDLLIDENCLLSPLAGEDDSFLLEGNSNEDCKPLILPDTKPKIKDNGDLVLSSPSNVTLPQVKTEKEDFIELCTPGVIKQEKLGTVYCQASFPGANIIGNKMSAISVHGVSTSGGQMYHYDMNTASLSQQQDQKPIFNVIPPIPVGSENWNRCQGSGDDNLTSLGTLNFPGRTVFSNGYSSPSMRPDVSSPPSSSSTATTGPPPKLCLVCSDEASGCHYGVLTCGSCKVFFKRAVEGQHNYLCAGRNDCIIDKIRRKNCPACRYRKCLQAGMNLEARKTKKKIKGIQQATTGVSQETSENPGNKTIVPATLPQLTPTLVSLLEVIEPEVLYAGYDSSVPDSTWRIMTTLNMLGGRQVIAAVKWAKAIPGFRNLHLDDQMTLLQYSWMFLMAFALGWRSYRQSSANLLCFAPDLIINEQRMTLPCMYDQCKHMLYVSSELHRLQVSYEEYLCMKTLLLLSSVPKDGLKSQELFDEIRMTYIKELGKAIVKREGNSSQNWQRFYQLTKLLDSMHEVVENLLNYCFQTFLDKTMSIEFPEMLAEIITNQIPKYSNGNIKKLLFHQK

[6] = molecular target: Glucocorticoid receptor (Homo sapiens) (UniProt P04150); assay: GR-EFC Redistribution (AID 451; calls by dose curve; further: potency means the concentration at half of the fitted maximal effect); settings: CHO-K1 GR-EFC translocation, beta-gal luminescence, 2 h
How it was run: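 CHO-K1 cells stably expressing nuclear-localized β-gal enzyme acceptor and GR fused C-terminally to the enzyme donor fragment; ligand-driven nuclear translocation restores β-gal by complementation. Compounds titrated up to 46 uM final, 2 h at 37 °C; luminescence read.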

[7] = molecular target: Mitogen-activated protein kinase 10 (Mus musculus) (UniProt Q61831); assay: JNK3 AlphaScreen Assay (AID 530; active means well fitted curve in either direction with a large enough effect, not every such curve was filed as active;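 further: kinase came from lysate of stimulated human HepG2 cells; signal reports phosphorylation of biotinylated GST-cJun 1-79 at Ser73 with 10 µM ATP; on the % scale 0 is the no-effect control and ±100 the full control effect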)
How it was run: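 Inhibitors reduce antibody binding to phosphorylated biotin-cJun, lowering AlphaScreen luminescence. Lysates from HepG2 cells pre-activated by IL-1beta plus TNF-alpha supplied JNK3; compounds were titrated.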

[8] = molecular target: 3',5'-cyclic-AMP phosphodiesterase 4B (Homo sapiens) (UniProt Q07343); assay: qHTS Assay for Inhibitors of PDE-IV (AID 607; active means well fitted activation curve with a large enough effect in the main read-out, with a control signal flat, not every such curve was filed as active; further: % of control where 0% means no effect)
Sequence of 3',5'-cyclic-AMP phosphodiesterase 4B (Homo sapiens) (Q07343 whole entry, looked up): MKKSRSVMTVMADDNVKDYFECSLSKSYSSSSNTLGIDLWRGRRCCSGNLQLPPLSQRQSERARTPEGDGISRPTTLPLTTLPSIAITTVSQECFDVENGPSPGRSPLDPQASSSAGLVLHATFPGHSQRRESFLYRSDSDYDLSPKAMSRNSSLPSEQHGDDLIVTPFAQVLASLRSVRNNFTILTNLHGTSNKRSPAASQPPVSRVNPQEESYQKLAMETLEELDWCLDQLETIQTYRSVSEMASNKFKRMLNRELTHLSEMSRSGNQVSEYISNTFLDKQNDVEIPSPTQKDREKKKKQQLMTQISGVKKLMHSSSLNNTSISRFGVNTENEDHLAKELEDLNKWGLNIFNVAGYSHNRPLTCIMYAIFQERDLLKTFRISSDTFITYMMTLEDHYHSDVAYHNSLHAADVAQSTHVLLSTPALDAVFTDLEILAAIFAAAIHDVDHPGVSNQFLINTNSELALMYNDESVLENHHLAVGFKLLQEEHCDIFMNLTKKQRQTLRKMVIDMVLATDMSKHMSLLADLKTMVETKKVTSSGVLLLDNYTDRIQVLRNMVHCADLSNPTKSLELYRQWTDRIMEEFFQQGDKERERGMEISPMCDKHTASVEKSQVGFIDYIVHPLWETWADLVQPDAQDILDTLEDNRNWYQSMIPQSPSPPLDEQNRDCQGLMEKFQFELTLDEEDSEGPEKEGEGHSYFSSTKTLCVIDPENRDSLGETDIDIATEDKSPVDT
How it was run: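 The readout is membrane depolarisation from a cAMP-sensing CNG channel, detected with a potential dye at ex 535/em 590. Cells were HEK293-derived (endogenous PDE-IV) at 1000 cells/well, titrated up to 22.9 uM final.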

[9] = molecular target: Guanine nucleotide-binding protein G(i) subunit alpha-1 (Homo sapiens) (UniProt P63096); assay: qHTS Assay for Inhibitors of RGS12 GoLoco Motif Activity (Green Fluorophore) (AID 879);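 further: 0% = labeled peptide with Gαi1 and full inhibition = labeled peptide alone without protein; negative values mean loss of peptide binding seen as reduced polarization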
Sequence of Guanine nucleotide-binding protein G(i) subunit alpha-1 (Homo sapiens) (P63096 whole entry, looked up): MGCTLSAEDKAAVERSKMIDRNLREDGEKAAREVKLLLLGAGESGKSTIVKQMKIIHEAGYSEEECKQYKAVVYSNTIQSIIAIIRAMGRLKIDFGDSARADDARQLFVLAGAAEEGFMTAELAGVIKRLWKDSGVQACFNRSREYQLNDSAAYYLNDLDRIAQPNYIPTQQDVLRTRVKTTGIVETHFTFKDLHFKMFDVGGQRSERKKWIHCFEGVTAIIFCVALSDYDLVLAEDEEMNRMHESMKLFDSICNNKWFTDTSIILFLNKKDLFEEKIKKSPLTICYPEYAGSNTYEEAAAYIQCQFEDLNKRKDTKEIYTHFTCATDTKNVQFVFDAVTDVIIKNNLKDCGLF
How it was run: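 Fluorescence polarization assay: 50 nM Gαi1 with 10 nM FITC-labeled RGS12 GoLoco peptide in 10 mM Tris pH 7.5, 150 mM NaCl, 0.1 mM GDP, 0.05% NP40, 10 min at room temperature with compound.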

[10] = molecular target: Cytochrome P450 3A4 (Homo sapiens) (UniProt P08684); assay: qHTS Assay for Activators of Cytochrome P450 3A4 (AID 885); further: nearly all actives have a fitted effect of over 65% in size
Sequence of Cytochrome P450 3A4 (Homo sapiens) (P08684 whole entry, looked up): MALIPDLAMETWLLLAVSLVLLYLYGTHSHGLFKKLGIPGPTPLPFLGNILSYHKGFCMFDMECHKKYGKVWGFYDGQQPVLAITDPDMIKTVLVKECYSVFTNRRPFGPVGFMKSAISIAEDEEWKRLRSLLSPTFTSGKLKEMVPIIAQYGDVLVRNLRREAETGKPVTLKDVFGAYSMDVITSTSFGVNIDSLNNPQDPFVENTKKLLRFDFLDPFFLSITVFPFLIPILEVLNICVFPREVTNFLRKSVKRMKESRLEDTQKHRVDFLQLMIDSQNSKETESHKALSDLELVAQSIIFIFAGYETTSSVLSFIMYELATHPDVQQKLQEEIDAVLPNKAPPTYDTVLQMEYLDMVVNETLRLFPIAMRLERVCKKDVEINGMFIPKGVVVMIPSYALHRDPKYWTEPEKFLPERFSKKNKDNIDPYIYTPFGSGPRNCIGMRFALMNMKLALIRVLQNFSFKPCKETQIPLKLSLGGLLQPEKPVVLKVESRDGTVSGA
How it was run: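 Steps: enzyme/substrate mix dispensed; compound added, 10 min RT; NADPH regeneration solution added, 60 min RT; luciferin detection buffer stops reaction; 20 min later luminescence measured.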

[11] = molecular target: Cytochrome P450 2D6 (Homo sapiens) (UniProt P10635); assay: qHTS Assay for Inhibitors and Substrates of Cytochrome P450 2D6 (AID 891);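 further: luciferin methyl ether substrate demethylated by CYP2D6 with NADPH regeneration; on the % scale 0 is the no-effect control and ±100 the full control effect; nearly all actives have a fitted effect of over 60% in size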
How it was run: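 Human CYP2D6 (5 nM) with 30 uM Luciferin-ME EGE (at Km) in 100 mM KPO4, compound preincubated 10 min, then NADPH regeneration system for 60 min at room temperature. Luciferin read by luminescence; normalized to 1.43 uM quinidine.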

[12] = qHTS Assay for Identification of Small Molecule Agonists for Thrombopoietin (TPO) Signaling Pathway (AID 917); further: on the % scale 0 is the no-effect control and ±100 the full control effect
How it was run: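 IL-3-dependent murine pro-B Ba/F3 cells, stably transfected with human TPO receptor and GpIIb-promoter luciferase, are incubated 24 hrs at 37 C with test compound and 26 pM TPO; luciferase signal is read after 10 min at room temperature.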

[13] = molecular target: Muscarinic acetylcholine receptor M1 (Rattus norvegicus) (UniProt P08482); assay: qHTS Assay for Antagonists of Acetylcholine Muscarinic M1 Receptor: Kinetic Measurement of Intracellular Calcium Response (AID 943);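 further: Fluo-4 calcium signal as peak divided by basal fluorescence over 4 min; nearly all actives have a fitted effect of over 75% in size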
Sequence of Muscarinic acetylcholine receptor M1 (Rattus norvegicus) (P08482 whole entry, looked up): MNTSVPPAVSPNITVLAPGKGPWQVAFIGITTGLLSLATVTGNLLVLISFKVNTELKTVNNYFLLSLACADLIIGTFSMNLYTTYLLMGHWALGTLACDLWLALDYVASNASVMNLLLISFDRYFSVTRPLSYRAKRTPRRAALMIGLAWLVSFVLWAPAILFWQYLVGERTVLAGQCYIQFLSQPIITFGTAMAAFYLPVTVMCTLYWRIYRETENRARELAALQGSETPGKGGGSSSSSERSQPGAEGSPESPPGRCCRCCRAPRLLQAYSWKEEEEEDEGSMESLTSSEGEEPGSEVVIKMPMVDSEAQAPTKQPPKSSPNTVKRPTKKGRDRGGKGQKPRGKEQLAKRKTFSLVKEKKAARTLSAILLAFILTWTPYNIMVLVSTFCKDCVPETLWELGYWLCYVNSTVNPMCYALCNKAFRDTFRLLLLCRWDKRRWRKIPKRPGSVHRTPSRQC
How it was run: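 Rat M1-CHO cells, 2000/well, overnight → Fluo-4 no-wash dye with probenecid, 1 h 37C → compound 10 min, room temp → basal read 6 s → carbachol EC80 (100 nM) → 4 min kinetic read; peak/basal.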

[14] = molecular target: Muscarinic acetylcholine receptor M1 (Rattus norvegicus) (UniProt P08482); assay: qHTS Assay for Antagonists of Acetylcholine Muscarinic M1 Receptor: Measurement of IP-One Response (AID 944); further: nearly all actives have a fitted effect of over 75% in size
How it was run: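 M1-CHO (rat), 2000 cells/well, overnight recovery; cpd 10 min; carbachol EC80 (200 nM), 30 min, HEPES buffer + 50 mM LiCl pH 7.4; IP-One HTRF, Ex 337, Em 620/665 nm.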

[15] = molecular target: Pyruvate kinase PKM (Homo sapiens) (UniProt P14618); assay: qHTS Assay for Activators of Human Muscle Pyruvate Kinase (AID 954; active means well fitted curve in the direction sought with a large enough effect, not every such curve was filed as active;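 further: 0% = uninhibited enzyme and -100% = no enzyme or full thiadiazolimine inhibition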)
Sequence of Pyruvate kinase PKM (Homo sapiens) (P14618 whole entry, looked up): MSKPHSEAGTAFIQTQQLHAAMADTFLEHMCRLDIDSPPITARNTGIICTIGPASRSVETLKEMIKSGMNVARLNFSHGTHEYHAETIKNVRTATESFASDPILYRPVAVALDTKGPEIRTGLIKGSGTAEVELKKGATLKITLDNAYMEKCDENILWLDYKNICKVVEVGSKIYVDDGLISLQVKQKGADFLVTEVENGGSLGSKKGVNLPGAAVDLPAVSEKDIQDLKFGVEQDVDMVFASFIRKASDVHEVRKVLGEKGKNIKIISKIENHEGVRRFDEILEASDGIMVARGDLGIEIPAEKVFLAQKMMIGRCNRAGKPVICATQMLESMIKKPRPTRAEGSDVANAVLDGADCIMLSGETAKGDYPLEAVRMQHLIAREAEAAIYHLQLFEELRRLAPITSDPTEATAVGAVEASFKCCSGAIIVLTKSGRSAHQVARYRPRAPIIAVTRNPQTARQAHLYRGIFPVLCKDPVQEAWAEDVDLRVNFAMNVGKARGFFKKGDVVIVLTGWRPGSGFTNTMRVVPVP
How it was run: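 Reaction: 0.1 nM purified PKM2 with 0.5 mM phosphoenolpyruvate and 0.1 mM ADP, room temperature, 1 h. Readout: luciferase-based ATP luminescence after stop reagent. Activators judged against a 0.3 nM enzyme column.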

[16] = molecular target: alpha-glucosidase (Oryza sativa, rice) (UniProt Q653V4); assay: Counterscreen for Glucocerebrosidase Inhibitors: qHTS Assay for Rice alpha-Glucosidase at pH 5.0 (AID 997);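 further: 0% = full activity with enzyme and -100% = basal without enzyme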
How it was run: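 Rice alpha-glucosidase (4 nM final) with 400 uM 4-methylumbelliferyl-alpha-D-glucopyranoside in citrate buffer pH 5.0, 20 min at room temperature, stopped at pH 10; fluorescence 365/440 nm, compounds 0.7 nM–77 uM, AC50 from Hill fits.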

[17] = qHTS Assay for Lipid Storage Modulators (AID 1519; calls by dose curve); settings: Drosophila S3 cells, BODIPY lipid droplet/cell ratio, laser cytometry, cells loaded with oleic acid
How it was run: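 Cells seeded at 5,000 per well were treated with compounds over a concentration series and loaded with oleic acid (400 uM, as added). Lipid droplet fluorescence (488 nm excitation, 500-530 nm channel) was read by laser-scanning cytometry and normalized to 20 uM Triacsin C.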

[18] = molecular target: Ubiquitin carboxyl-terminal hydrolase 1 (Homo sapiens) (UniProt O94782); assay: Inhibitors of USP1/UAF1: Pilot qHTS (AID 504865);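 further: rhodamine fluorescence freed from ubiquitin-rhodamine substrate followed over time; top concentration of the series differs between compounds; on the % scale 0 is the no-effect control and ±100 the full control effect; nearly all actives have a fitted effect of over 35% in size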
Sequence of Ubiquitin carboxyl-terminal hydrolase 1 (Homo sapiens) (O94782 whole entry, looked up): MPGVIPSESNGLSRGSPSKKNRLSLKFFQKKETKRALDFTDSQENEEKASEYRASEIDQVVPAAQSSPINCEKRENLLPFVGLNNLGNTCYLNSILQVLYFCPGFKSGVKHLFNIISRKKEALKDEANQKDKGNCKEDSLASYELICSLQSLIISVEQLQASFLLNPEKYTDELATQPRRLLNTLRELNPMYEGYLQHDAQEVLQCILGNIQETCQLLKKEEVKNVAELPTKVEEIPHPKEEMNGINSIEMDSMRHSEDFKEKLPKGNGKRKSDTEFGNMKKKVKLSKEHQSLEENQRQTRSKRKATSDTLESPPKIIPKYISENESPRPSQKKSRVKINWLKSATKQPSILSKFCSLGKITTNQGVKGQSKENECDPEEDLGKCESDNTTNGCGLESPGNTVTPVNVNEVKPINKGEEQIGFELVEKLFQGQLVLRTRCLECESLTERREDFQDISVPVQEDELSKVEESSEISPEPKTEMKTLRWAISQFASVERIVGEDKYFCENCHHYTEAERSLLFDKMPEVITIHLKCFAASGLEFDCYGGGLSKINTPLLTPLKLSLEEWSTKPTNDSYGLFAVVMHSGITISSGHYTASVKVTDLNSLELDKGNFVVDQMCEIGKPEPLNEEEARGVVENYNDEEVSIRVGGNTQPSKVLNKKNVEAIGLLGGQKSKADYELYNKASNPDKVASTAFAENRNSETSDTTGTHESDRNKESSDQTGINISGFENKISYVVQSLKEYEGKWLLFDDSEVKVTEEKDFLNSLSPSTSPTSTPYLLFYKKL
How it was run: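 Enzyme-free wells gave the negative control, while test wells held 1nM USP1/UAF1 preincubated with compound for 15 min at room temperature. Ub-Rho at 150nM final started the reaction, and fluorescence at 480/540 nm was recorded kinetically.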

[19] = molecular target: DNA dC->dU-editing enzyme APOBEC-3G (Homo sapiens) (UniProt Q9HC16); assay: qHTS for inhibitors of Vif-A3G interactions: Validation (AID 588379); further: 0% is about no effect
How it was run: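 HeLa cells stably expressing Vif and A3G-eYFP, 700 cells/well, incubated overnight at 37 deg C, then exposed to compound overnight at 37 deg C. Inhibition of Vif-mediated degradation read as increased yellow fluorescence (Ex 488/Em 500-530) by laser-scanning cytometry.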

[20] = test system: Zika virus NS2B-NS3 protease; assay: Primary screen GU AMC qHTS for Zika virus inhibitors (AID 1347154);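 further: 0% = no-inhibitor control and -100% = no-enzyme control; nearly all actives have a fitted effect of over 70% in size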
How it was run: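 Unlinked Zika NS2B hydrophilic domain/NS3 protease domain noncovalent complex (25 nM final) in 10 mM Tris-HCl pH 8.0, 0.01% Tween 20, with AMC peptide substrate. Fluorescence (ex 340, em 450 nm) change over 15 min, room temperature; percent inhibition fitted to 4-parameter Hill equation.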

[21] = Primary qHTS for small molecule stabilizers of the endoplasmic reticulum resident proteome: Secreted ER Calcium Modulated Protein (SERCaMP) assay (AID 1508630); further: on the % scale 0 is the no-effect control and ±100 the full control effect
How it was run: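 GLuc-SERCaMP-expressing SH-SY5Y cells, pretreated 16 h with compound, are challenged with thapsigargin to empty ER calcium stores; after 4 h, coelenterazine is added directly to the medium and luminescence is imaged.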

C[C@H](N=C(NC#N)Nc1ccncc1)C(C)(C)C
inactive: activity change, negative = inhibition [1] -27.9% | activity change, negative = inhibition ([3]; at 17.2 µM (top of the series)) 5.32% | activity change, negative = inhibition ([3]; at 38 µM (top of the series)) 6.54% | activity, negative = inhibition ([4]; at 17.2 µM (top of the series)) -8.19% | activity, negative = inhibition ([4]; at 38 µM (top of the series)) -12.4% | Potency [5] > 46 µM and > 20.6 µM | Potency [6] > 46 µM and > 20.6 µM | Potency [7] | Potency [8] | outcome [9] | Potency [10] | Potency [11] | Potency [12] | Potency [13] | Potency [14] | outcome [15] | outcome [16] | activity change, negative = inhibition ([17]; at 25.7 µM (top of the series)) -0.699% | Potency [18] | Potency [19] | Potency [20] | Potency [21]
15.8 µM (active) and inactive: Potency [2]
1.19%: max response ([17]; measured here: cell count channel max response)
-1.85%: max response ([17]; measured here: lipid channel max response)
